Source: PubChem BioAssay
“And” between values parts separate entries of the source, which are not always exact repeats. Equal entries are not always repeated. Records with an inconclusive call do not appear. The source made the active and inactive calls.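 The calls were made as follows, unless noted: active = normalized viability below 100% at a tested concentration; inactive = the rest.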

Key:
[1] = growth inhibition of DIPG glioma cells, dose response, cell-based, SU-DIPG-XIII, MIPE4.0, CellTiter-Glo, qHTS (AID 1347061; cut-off not given, nearly all actives have AC50 up to about 37 µM;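 also: cells exposed to compound for 48 hours before readout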); settings: SU-DIPG-XIII viability, CellTiter-Glo ATP luminescence
[2] = growth inhibition of DIPG glioma cells, dose response, cell-based, JHH-DIPG-1, MIPE4.0, CellTiter-Glo, qHTS (AID 1347062; cut-off not given, nearly all actives have AC50 up to about 27 µM;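 as to AC50: cells exposed to compound for two days before readout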); settings: JHH-DIPG-1 viability, CellTiter-Glo ATP luminescence
[3] = growth inhibition of DIPG glioma cells, dose response, cell-based, SU-DIPG-IV, MIPE4.0, CellTiter-Glo, qHTS (AID 1347063; cut-off not given, nearly all actives have AC50 up to about 30 µM;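 also: compound exposure lasted 48 hours before the viability readout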); settings: SU-DIPG-IV viability, CellTiter-Glo ATP luminescence
[4] = SU-DIPG-VI glioma cell viability, MIPE4.0 library, CellTiter-Glo luminescence, qHTS (AID 1347066; cut-off not given, nearly all actives have AC50 up to about 30 µM;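 also: cells exposed to compound for 48 hours before readout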); settings: CellTiter-Glo ATP luminescence
[5] = sensitizers of A549 cells to miR-34 induction, primary screen, imaging, A549 dox-inducible miR-34, nuclei and caspase counts (AID 1347080;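 active = compounds whose cell count with miR-34 switched on is under 0.7 times the count with it off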); settings: A549 miR-34 inducible, Hoechst nuclei count, 48 h
[6] = survival rescue of mitochondrial mutant cells in low glucose, primary screen, MELAS cybrids, Rieske KO mouse fibroblasts, CellTiter-Glo (AID 1508586;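 active = mean z-score across replicates of 1.96 or higher in either the MELAS or the Rieske mutant cell line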;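 also: z relative to plate mean and SD of compound and empty wells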)
[7] = SU-DIPG-XXV glioma cell viability, MIPE5.0 library, qHTS (AID 1347068; cut-off not given, nearly all actives have IC50 up to about 30 µM;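 as to IC50: cells exposed to compound for 48 hours before viability readout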)
[8] = JHH-DIPG-1 glioma cell viability, MIPE5.0 library, CellTiter-Glo luminescence, qHTS (AID 1347067; cut-off not given, nearly all actives have AC50 up to about 26 µM;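 also: cells exposed to compound for 48 hours before readout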); settings: JHH-DIPG-1 glioma viability, CellTiter-Glo ATP luminescence
[9] = viability loss in pontine glioma line – cell-based, SU-DIPG-XXV, MIPE5.0, CellTiter-Glo, qHTS, dose response (AID 1347065; cut-off not given, nearly all actives have AC50 up to about 26 µM;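 also: cells exposed to compound for 48 hours before ATP readout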); settings: CellTiter-Glo ATP luminescence
[10] = ovarian cancer cell viability with rucaparib, profiling panel, oncology-focused library, rucaparib conditional (AID 1508598); settings: patient-derived ovarian cancer cells, CellTiter-Glo viability, 144 h, stronger effect = lower value
[11] = stronger effect = lower value, cell number ratio, induced over uninduced
[12] = measured here: relative caspase fold change +Dox/-Dox
[13] = measured here: total cells with miR-34 induction, stronger effect = lower value
[14] = measured here: total cells without miR-34 induction
[15] = MELAS cybrid survival, CellTiter-Glo 48 h, stronger effect = higher value
[16] = Rieske KO mouse fibroblast survival, CellTiter-Glo 72 h

Cn1c(N2CCCCS2(=O)=O)nc(C(=O)NCc2ccc(F)cc2)c(O)c1=O
8040: cell count [5, 14]
0.973: fold change [5, 12]
7350: cell count [5, 13]
inactive: outcome [1] | outcome [2] | outcome [3] | outcome [4] | fold change [5, 11] 0.915 | z-score [6, 15] -0.418
0.522: z-score [6, 16]

CN(N=O)C(=O)N[C@H]1C(O)OC(CO)[C@@H](O)[C@@H]1O (some centres not stated)
inactive: outcome [1] | outcome [2] | outcome [3] | outcome [4]

Nc1nc(F)nc2c1ncn2[C@@H]1O[C@H](CO)[C@@H](O)[C@H]1O
active: AC50 [1] 1.05 µM | AC50 [2] 0.59 µM | AC50 [3] 0.264 µM | AC50 [4] 0.833 µM

CCN1C[C@H](C)n2c(c(O)c3c(=O)n(Cc4ccc(F)c(Cl)c4)nc(C(=O)NC)c32)C1=O
inactive: outcome [1] | outcome [2] | outcome [3] | outcome [4]

CCn1c(C(=O)N(C2CC2)C2CC2)cc2c3c(ncn3C)c(Nc3cc(C)n(C)n3)nc21
inactive: outcome [1] | outcome [2] | outcome [3] | outcome [4] | outcome [7]

CNC(=O)CN1CCC(Oc2cc3c(Nc4cccc(Cl)c4F)ncnc3cc2OC)CC1
-0.429: z-score [6, 16]
inactive: outcome [1] | outcome [2] | outcome [3] | outcome [4] | outcome [8] | outcome [7] | fold change [5, 11] 0.965 | z-score [6, 15] -0.464
5420: cell count [5, 14]
5230: cell count [5, 13]
1.05: fold change [5, 12]

COc1cc2c(cc1OC)[C@@H]1Cc3ccc(OC)c(OC)c3CN1CC2
inactive: outcome [1] | outcome [2] | outcome [3] | outcome [4] | fold change [5, 11] 0.902 | z-score [6, 15] -0.395
0.654: fold change [5, 12]
10200: cell count [5, 14]
0.428: z-score [6, 16]
9170: cell count [5, 13]

O=C(NNC(=O)c1ccc(CNS(=O)(=O)c2ccc(F)c(Cl)c2)cc1)c1ccccc1
inactive: outcome [1] | outcome [2] | outcome [3] | outcome [4]

COc1ccc2c(Oc3ccc(NC(=O)c4c(C)n(CC(C)(C)O)n(-c5ccccc5)c4=O)nc3)ccnc2c1
0.917: fold change [5, 12]
9080: cell count [5, 14]
inactive: outcome [1] | outcome [2] | outcome [4] | fold change [5, 11] 0.842 | z-score [6, 15] -0.36
active: AC50 [9] 13.2 µM
1.01: z-score [6, 16]
7640: cell count [5, 13]

CCOC(=O)N[C@@H]1CC[C@@H]2[C@@H](C1)C[C@H]1C(=O)O[C@H](C)[C@H]1[C@H]2/C=C/c1ccc(-c2cccc(F)c2)cn1
inactive: outcome [1] | outcome [2] | outcome [4] | outcome [8] | outcome [7]

NC(=O)c1noc([C@H](CCCC2CCCCC2)CC(=O)NO)n1
inactive: outcome [1] | outcome [4] | outcome [8] | outcome [7]
active: AC50 [2] 23.5 µM

CC1(C)OC2CC3C4CC(F)C5=CC(=O)C=CC5(C)C4C(O)CC3(C)[C@]2(C(=O)CO)O1 (some centres not stated)
inactive: outcome [1] | outcome [2] | outcome [4]

CC(C)(Cc1ccc2ccccc2c1)NC[C@@H](O)COc1cccc(Cl)c1C#N
active: AC50 [9] 10.5 µM | AC50 [8] 10.5 µM | IC50 [7] 13.2 µM
inactive: outcome [1] | outcome [2]

Cc1c(-c2cccc3c(CCCOc4cccc5ccccc45)c(C(=O)O)n(Cc4cccnc4)c23)c(COc2ccc(N3CCN([S+](=O)([O-])N(C)C)CC3)cc2)nn1C
inactive: outcome [1] | outcome [2]
active: AC50 [4] 23.5 µM

Cc1cccc(Nc2nc(-c3ccncc3)cs2)c1
4820 and 4970: cell count [5, 14]
active: AC50 [2] 20.9 µM | AC50 [9] 20.9 µM | viability ([10]; at 0.000305 µM, OCI-P5x cells, with rucaparib 20 µM, 100% = cells with rucaparib alone) 88.3% | viability ([10]; at 0.000305 µM, OCI-P5x cells, without rucaparib) 86.6% | viability ([10]; at 0.00122 µM, OCI-P5x cells, with rucaparib 20 µM, 100% = cells with rucaparib alone) 95.8% | viability ([10]; at 0.00122 µM, OCI-P5x cells, without rucaparib) 93.7% | viability ([10]; at 0.00488 µM, OCI-P5x cells, with rucaparib 20 µM, 100% = cells with rucaparib alone) 75.1% | viability ([10]; at 0.00488 µM, OCI-P5x cells, without rucaparib) 94.9% | viability ([10]; at 0.0195 µM, OCI-P5x cells, without rucaparib) 89.5% | viability ([10]; at 0.313 µM, OCI-P5x cells, without rucaparib) 95.3% | viability ([10]; at 1.25 µM, OCI-P5x cells, without rucaparib) 98.4% | viability ([10]; at 5 µM, OCI-P5x cells, with rucaparib 20 µM, 100% = cells with rucaparib alone) 82.2%
0.542 and 0.911: fold change [5, 12]
inactive: outcome [1] | outcome [4] | outcome [7] | fold change [5, 11] 0.988 and 0.935 | z-score [6, 15] -0.247 | viability ([10]; at 0.000305 µM, OCI-C5x cells, with rucaparib 10 µM, 100% = cells with rucaparib alone) 109% | viability ([10]; at 0.000305 µM, OCI-C5x cells, without rucaparib) 111% | viability ([10]; at 0.00122 µM, OCI-C5x cells, with rucaparib 10 µM, 100% = cells with rucaparib alone) 108% | viability ([10]; at 0.00122 µM, OCI-C5x cells, without rucaparib) 108% | viability ([10]; at 0.00488 µM, OCI-C5x cells, with rucaparib 10 µM, 100% = cells with rucaparib alone) 114% | viability ([10]; at 0.00488 µM, OCI-C5x cells, without rucaparib) 106% | viability ([10]; at 0.0195 µM, OCI-C5x cells, with rucaparib 10 µM, 100% = cells with rucaparib alone) 112% | viability ([10]; at 0.0195 µM, OCI-C5x cells, without rucaparib) 112% | viability ([10]; at 0.0195 µM, OCI-P5x cells, with rucaparib 20 µM, 100% = cells with rucaparib alone) 110% | viability ([10]; at 0.0781 µM, OCI-C5x cells, with rucaparib 10 µM, 100% = cells with rucaparib alone) 107% | viability ([10]; at 0.0781 µM, OCI-C5x cells, without rucaparib) 108% | viability ([10]; at 0.0781 µM, OCI-P5x cells, with rucaparib 20 µM, 100% = cells with rucaparib alone) 102% | viability ([10]; at 0.0781 µM, OCI-P5x cells, without rucaparib) 101% | viability ([10]; at 0.313 µM, OCI-C5x cells, with rucaparib 10 µM, 100% = cells with rucaparib alone) 115% | viability ([10]; at 0.313 µM, OCI-C5x cells, without rucaparib) 106% | viability ([10]; at 0.313 µM, OCI-P5x cells, with rucaparib 20 µM, 100% = cells with rucaparib alone) 104% | viability ([10]; at 1.25 µM, OCI-C5x cells, with rucaparib 10 µM, 100% = cells with rucaparib alone) 129% | viability ([10]; at 1.25 µM, OCI-C5x cells, without rucaparib) 115% | viability ([10]; at 1.25 µM, OCI-P5x cells, with rucaparib 20 µM, 100% = cells with rucaparib alone) 101% | viability ([10]; at 5 µM, OCI-C5x cells, with rucaparib 10 µM, 100% = cells with rucaparib alone) 157% | viability ([10]; at 5 µM, OCI-C5x cells, without rucaparib) 136% | viability ([10]; at 5 µM, OCI-P5x cells, without rucaparib) 110%
1.01: z-score [6, 16]
4770 and 4650: cell count [5, 13]

COc1ccc(Cc2nccc3cc(OC)c(OC)cc23)cc1OC
inactive: outcome [1] | outcome [2] | outcome [9] | outcome [4]

Clc1cc(Cl)cc(CNc2ncncc2-c2ccc3c(c2)OCO3)c1
inactive: outcome [1] | outcome [2] | outcome [4]

O=C(O)CC/C=C\CC[C@@H]1[C@@H](N2CCCCC2)[C@@H](O)C[C@@H]1OCc1ccc(-c2ccccc2)cc1
inactive: outcome [1] | outcome [2] | outcome [9] | outcome [4] | outcome [8] | outcome [7]

CCCCc1ccc(NS(=O)(=O)c2ccc(C)c(C(=O)N3CCN(c4cccc(C)c4C)CC3)c2)cc1
active: AC50 [4] 23.5 µM
inactive: outcome [1] | outcome [2]

O=C(NC[C@H]1CN(c2ccc(N3CCOCC3=O)cc2)C(=O)O1)c1ccc(Cl)s1
inactive: outcome [1] | outcome [2] | outcome [4] | outcome [8] | outcome [7]

CCCn1c(=O)c2[nH]c(C34CC5CC3C[C@@H](C5)C4)nc2n(CCC)c1=O
inactive: outcome [1] | outcome [2] | outcome [4] | outcome [7]

O=C(O)C1(Cc2cccc(Nc3nccs3)n2)CCC(Oc2cccc(Cl)c2F)CC1 (configuration not stated)
0.491: fold change [5, 12]
3280: cell count [5, 14]
3320: cell count [5, 13]
inactive: outcome [1] | outcome [2] | outcome [4] | outcome [7] | fold change [5, 11] 1.01 | z-score [6, 15] -0.373
0.69: z-score [6, 16]

O=C(N[C@@H](c1ccccc1)[C@@H]1CCCCN1)c1cccc(C(F)(F)F)c1Cl
active: AC50 [9] 20.9 µM
inactive: outcome [1] | outcome [2] | outcome [4] | outcome [7]
